# Inconclusive results are not listed. Where a call stands in place of a potency, no number is given. Active and inactive are the calls of the source. Unless noted, the call rests on the fitted dose curve; in most records, active means well fitted inhibition curve with a large enough effect; inconclusive means small, poorly fitted or top-dose-only effect; inactive means flat fitted curve, though single readings scatter.
# Assays:
# [1] = qHTS profiling for inhibitors of Plasmodium falciparum proliferation (AID 504749); further: potency means the concentration at half of the fitted maximal effect; on all read-outs here: nearly all actives have a fitted effect of over 60% in size; conditions: P. falciparum in erythrocytes, SYBR Green DNA, 72 h; for activity, negative = inhibition: at 28.7 µM (top of the series)
# In short: (§1)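 P. falciparum-infected erythrocytes (0.3% parasitemia, 2.5% hematocrit final) were exposed to compounds for 72 h at 37 C in 5% CO2, then lysed with SYBR Green buffer overnight at room temperature; parasite DNA fluorescence was normalized to artemisinin and DMSO controls.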
# 3D7 = test: as above; conditions: P. falciparum in erythrocytes, SYBR Green DNA, 72 h; series mostly up to 28.7 µM
# In short: as §1
# AA1029 = test: as above; conditions: P. falciparum in erythrocytes, SYBR Green DNA, 72 h; series mostly up to 28.7 µM
# In short: as §1
# AS120 = test: as above; conditions: P. falciparum in erythrocytes, SYBR Green DNA, 72 h; series mostly up to 28.7 µM
# In short: as §1
# ATS189 = test: as above; conditions: P. falciparum in erythrocytes, SYBR Green DNA, 72 h; series mostly up to 28.7 µM
# In short: as §1
# ATS95 = test: as above; conditions: P. falciparum in erythrocytes, SYBR Green DNA, 72 h; series mostly up to 28.7 µM
# In short: as §1
# C2A = test: as above; conditions: P. falciparum in erythrocytes, SYBR Green DNA, 72 h; series mostly up to 28.7 µM
# In short: as §1
# CP185 = test: as above; conditions: P. falciparum in erythrocytes, SYBR Green DNA, 72 h; series mostly up to 28.7 µM
# In short: as §1
# CP191 = test: as above; conditions: P. falciparum in erythrocytes, SYBR Green DNA, 72 h; series mostly up to 28.7 µM
# In short: as §1
# CP194 = test: as above; conditions: P. falciparum in erythrocytes, SYBR Green DNA, 72 h; series mostly up to 28.7 µM
# In short: as §1
# CP215 = test: as above; conditions: P. falciparum in erythrocytes, SYBR Green DNA, 72 h; series mostly up to 28.7 µM
# In short: as §1
# CP217 = test: as above; conditions: P. falciparum in erythrocytes, SYBR Green DNA, 72 h; series mostly up to 28.7 µM
# In short: as §1
# [2] = qHTS for identification of novel therapeutic agents for treatment of microphthalmiaassociated transcription factor (MiT) renal cell carcinoma (RCC) (AID 1963991; calls by dose curve; further: potency means the concentration at half of the fitted maximal effect); conditions: CellTiter-Glo, 48 h; for z-score: stronger effect = lower value
# In short: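 Curves over 11 concentrations were fitted to CellTiter-Glo luminescence, scaled between empty wells (0%) and DMSO (100%) viability. Cells were UOK109, UOK124 and UOK145 TFE3-fusion RCC lines at 500/well, exposed 48 hours at 37 C.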
# 7G8 = test: qHTS profiling for inhibitors of Plasmodium falciparum proliferation (AID 504749); further: nearly all actives have a fitted effect of over 60% in size; further: potency means the concentration at half of the fitted maximal effect; conditions: P. falciparum in erythrocytes, SYBR Green DNA, 72 h; series mostly up to 28.7 µM
# In short: as §1
# CP192 = test: as above; conditions: P. falciparum in erythrocytes, SYBR Green DNA, 72 h; series mostly up to 28.7 µM
# In short: as §1
# CP201 = test: as above; conditions: P. falciparum in erythrocytes, SYBR Green DNA, 72 h; series mostly up to 28.7 µM
# In short: as §1
# CP211 = test: as above; conditions: P. falciparum in erythrocytes, SYBR Green DNA, 72 h; series mostly up to 28.7 µM
# In short: as §1
# [3] = qHTS drug screen for cell cycle checkpoint inhibitors in PARPi-resistant BRCA-mutant ovarian cancer cell lines. (AID 1963452; calls by dose curve); conditions: PEO1/OlaR viability, CellTiter-Glo luminescence, 96 h, stronger effect = lower value
# In short: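 PEO1, PEO4 and PEO1/OlaR ovarian cancer cells, 600 per well, exposed 96 h at 37C to a dilution series. Viability read by CellTiter-Glo luminescence, normalized to DMSO and empty wells; activity summarized as Z-AUC.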
# CP203 = test: qHTS profiling for inhibitors of Plasmodium falciparum proliferation (AID 504749); further: nearly all actives have a fitted effect of over 60% in size; further: potency means the concentration at half of the fitted maximal effect; conditions: P. falciparum in erythrocytes, SYBR Green DNA, 72 h; series mostly up to 28.7 µM
# In short: as §1
# [4] = TFE3-RCC UOK109 viability, measured here: UOK109 Z-AUC
# [5] = TFE3-RCC viability, measured here: UOK124 Z-AUC
# [6] = TFE3-RCC viability, measured here: UOK145 Z-AUC
# [7] = measured here: PEO1 parental Z-AUC
structure (smiles),measurement,setting,value
Cc1cc(=O)c2c(O)c3c(O)cc(=O)c4c3c3c(cc(O)c1c23)C(C)(C)C=4O,Potency,[1]; parasite line A,2.51 µM (active)
same,Potency,[1]; parasite line B,1 µM (active)
same,Potency,3D7,1.58 µM (active)
same,Potency,AA1029,1.78 µM (active)
same,Potency,AS120,1.78 µM (active)
same,Potency,ATS189,1.41 µM (active)
same,Potency,ATS95,2 µM (active)
same,Potency,C2A,1.58 µM (active)
same,Potency,CP185,1.58 µM (active)
same,Potency,CP191,1.12 µM (active)
same,Potency,CP194,2.69 µM (active)
same,Potency,CP215,2.39 µM (active)
same,Potency,CP217,0.891 µM (active)
C[C@H](Cn1cnc2c(N)ncnc21)OCP(=O)(O)O,z-score,[2]; [4],0.368
same,z-score,[2]; [5],0.295
same,z-score,[2]; [6],0.62
same,"activity, negative = inhibition",[1]; parasite line A,2.65% (inactive)
same,"activity, negative = inhibition",[1]; parasite line B,3.87% (inactive)
same,Potency,3D7,inactive
same,Potency,7G8,inactive
same,Potency,AA1029,inactive
same,Potency,AS120,inactive
same,Potency,ATS189,inactive
same,Potency,ATS95,inactive
same,Potency,C2A,inactive
same,Potency,CP185,inactive
same,Potency,CP191,inactive
same,Potency,CP192,inactive
same,Potency,CP194,inactive
same,Potency,CP201,inactive
same,Potency,CP211,inactive
same,Potency,CP215,inactive
same,Potency,CP217,inactive
CCOC(=O)C1=C[C@@H](OC(CC)CC)[C@H](NC(C)=O)[C@@H](N)C1,z-score,[2]; [4],0.372
same,z-score,[2]; [5],0.178
same,z-score,[2]; [6],0.414
CN(c1nccc(=O)[nH]1)C1CCN(c2nc3ccccc3n2Cc2ccc(F)cc2)CC1,"activity, negative = inhibition",[1]; parasite line A,-22.1% (inactive)
same,"activity, negative = inhibition",[1]; parasite line B,-10.5% (inactive)
same,Potency,3D7,inactive
same,Potency,7G8,11.2 µM (active)
same,Potency,ATS189,inactive
same,Potency,C2A,inactive
same,Potency,CP185,inactive
same,Potency,CP191,inactive
same,Potency,CP192,inactive
same,Potency,CP201,inactive
COc1ccc(C2(C#N)CCC(C(=O)O)CC2)cc1OC1CCCC1 (stereo not given),"activity, negative = inhibition",[1]; parasite line A,10.1% (inactive)
same,"activity, negative = inhibition",[1]; parasite line B,-9.11% (inactive)
same,Potency,3D7,inactive
same,Potency,7G8,inactive
same,Potency,AA1029,inactive
same,Potency,AS120,inactive
same,Potency,ATS189,inactive
same,Potency,ATS95,inactive
same,Potency,C2A,inactive
same,Potency,CP185,inactive
same,Potency,CP191,inactive
same,Potency,CP192,inactive
same,Potency,CP194,inactive
same,Potency,CP201,inactive
same,Potency,CP211,inactive
same,Potency,CP215,inactive
same,Potency,CP217,inactive
CC(C)C[C@H](NC(=O)[C@H](Cc1ccccc1)NC(=O)c1cnccn1)B(O)O,Potency,"[2]; TFE3-RCC UOK109 viability, active = Z-AUC below -0.8 in all three lines",0.118 µM (active)
same,z-score,[2]; [4],-1.97
same,z-score,[2]; [5],-3.15
same,z-score,[2]; [6],-4.08
O=C1CCc2ccc(OCCCCN3CCN(c4cccc(Cl)c4Cl)CC3)cc2N1,Z-AUC,[3],-1.31 (inactive)
same,Z-AUC,[3]; [7],-0.72
same,Z-AUC,[3]; measured here: PEO4 Z-AUC,-1.21
same,Potency,7G8,12.6 µM (active)
same,Potency,CP191,8.91 µM (active)
same,Potency,CP192,inactive
same,Potency,CP194,inactive
same,Potency,CP201,inactive
same,Potency,CP203,inactive
same,Potency,CP211,inactive
same,Potency,CP215,inactive
C=CCc1cc(OC)c(O)c(C(=O)NCCO)c1,z-score,[2]; [4],0.957
same,z-score,[2]; [5],0.641
same,z-score,[2]; [6],1.25
same,"activity, negative = inhibition",[1]; parasite line A,6.75% (inactive)
same,"activity, negative = inhibition",[1]; parasite line B,10.3% (inactive)
same,Potency,3D7,inactive
same,Potency,7G8,inactive
same,Potency,AA1029,inactive
same,Potency,AS120,inactive
same,Potency,ATS189,inactive
same,Potency,ATS95,inactive
same,Potency,C2A,inactive
same,Potency,CP185,inactive
same,Potency,CP191,inactive
same,Potency,CP192,inactive
same,Potency,CP194,inactive
same,Potency,CP201,inactive
same,Potency,CP211,inactive
same,Potency,CP215,inactive
same,Potency,CP217,inactive
CC(=O)NC[C@H]1CN(c2ccc(N3CCOCC3)c(F)c2)C(=O)O1,z-score,[2]; [4],-0.988
same,z-score,[2]; [5],0.658
same,z-score,[2]; [6],1.47
Cc1cc(=O)oc2cc(O)ccc12,Z-AUC,[3],0.0735 (inactive)
same,Z-AUC,[3]; [7],0.832
same,Z-AUC,[3]; measured here: PEO4 Z-AUC,0.848
same,Potency,7G8,inactive
same,Potency,AA1029,inactive
same,Potency,ATS95,inactive
same,Potency,CP191,inactive
same,Potency,CP192,inactive
same,Potency,CP194,inactive
same,Potency,CP201,inactive
same,Potency,CP211,inactive
same,Potency,CP215,inactive
NS(=O)(=O)c1cc(C(=O)O)c(NCc2ccco2)cc1Cl,z-score,[2]; [4],-0.035
same,z-score,[2]; [5],-0.245
same,z-score,[2]; [6],0.387
O=C(CS(=O)Cc1ccco1)NCC=CCOc1cc(CN2CCCCC2)ccn1 (stereo not given),z-score,[2]; [4],0.673
same,z-score,[2]; [5],0.332
same,z-score,[2]; [6],0.715
same,"activity, negative = inhibition",[1]; parasite line A,3.29% (inactive)
same,"activity, negative = inhibition",[1]; parasite line B,-5.5% (inactive)
same,Potency,3D7,inactive
same,Potency,7G8,inactive
same,Potency,AA1029,inactive
same,Potency,AS120,inactive
same,Potency,ATS189,inactive
same,Potency,ATS95,inactive
same,Potency,C2A,inactive
same,Potency,CP185,inactive
same,Potency,CP192,inactive
same,Potency,CP194,inactive
same,Potency,CP201,inactive
same,Potency,CP211,inactive
same,Potency,CP215,inactive
same,Potency,CP217,inactive
CNC[C@@H](O)[C@@H](O)[C@H](O)[C@H](O)CO,z-score,[2]; [4],1.02
same,z-score,[2]; [5],0.532
same,z-score,[2]; [6],0.899
same,"activity, negative = inhibition",[1]; parasite line A,7.09% (inactive)
same,"activity, negative = inhibition",[1]; parasite line B,5.8% (inactive)
same,Potency,3D7,inactive
same,Potency,7G8,inactive
same,Potency,AA1029,inactive
same,Potency,AS120,inactive
same,Potency,ATS189,inactive
same,Potency,ATS95,inactive
same,Potency,C2A,inactive
same,Potency,CP185,inactive
same,Potency,CP191,inactive
same,Potency,CP192,inactive
same,Potency,CP194,inactive
same,Potency,CP201,inactive
same,Potency,CP211,inactive
same,Potency,CP215,inactive
same,Potency,CP217,inactive
CC1(C)CCC(C)(C)c2cc(NC(=O)c3ccc(C(=O)O)cc3)ccc21,"activity, negative = inhibition",[1]; parasite line A,-1.01% (inactive)
same,"activity, negative = inhibition",[1]; parasite line B,-5.09% (inactive)
same,Potency,3D7,inactive
same,Potency,AA1029,inactive
same,Potency,AS120,inactive
same,Potency,ATS189,inactive
same,Potency,ATS95,inactive
same,Potency,C2A,inactive
same,Potency,CP185,inactive
same,Potency,CP191,inactive
same,Potency,CP192,inactive
same,Potency,CP194,inactive
same,Potency,CP201,inactive
same,Potency,CP203,inactive
same,Potency,CP211,inactive
same,Potency,CP215,inactive
same,Potency,CP217,inactive
CCC[C@@H]1C[C@@H](C(=O)N[C@@H]([C@H]2O[C@H](SC)[C@H](O)[C@@H](O)[C@H]2O)[C@@H](C)O)N(C)C1,Potency,ATS189,inactive
same,Potency,CP215,2.69 µM (active)
Nc1cccc2c1CN(C1CCC(=O)NC1=O)C2=O (stereo not given),z-score,[2]; [4],0.87
same,z-score,[2]; [5],1.94
same,z-score,[2]; [6],0.731
same,"activity, negative = inhibition",[1]; parasite line A,12.2% (inactive)
same,"activity, negative = inhibition",[1]; parasite line B,5.27% (inactive)
same,Potency,3D7,inactive
same,Potency,7G8,inactive
same,Potency,AA1029,inactive
same,Potency,AS120,inactive
same,Potency,ATS189,inactive
same,Potency,ATS95,inactive
same,Potency,C2A,inactive
same,Potency,CP185,inactive
same,Potency,CP191,inactive
same,Potency,CP192,inactive
same,Potency,CP194,inactive
same,Potency,CP201,inactive
same,Potency,CP203,inactive
same,Potency,CP211,inactive
same,Potency,CP215,inactive
same,Potency,CP217,inactive
